Measured values published in the supplement of paper PMC10412459.

Tested on: K562 SF3B1 K700E vs K562 SF3B1 WT
Experiment: surviving fraction ratio K562 SF3B1 K700E / K562 SF3B1 WT (each relative to DMSO); higher = less selective killing of SF3B1 K700E cells
Details: 5 days
Procedure: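 Drug-sensitivity screen of an in-house 80-compound library in isogenic K562 SF3B1 K700E versus SF3B1 WT cells. 250 cells/well in 384-well plates were exposed 24 h after seeding to 0.5-1000 nM compound for 5 days, and viability was read by CellTiter-Glo. Surviving fraction is relative to DMSO, and the value is the ratio of surviving fraction in K700E to WT cells; the paper calls ratio <0.6 with P<0.01 selective.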

SMILES	surviving fraction ratio K562 SF3B1 K700E / K562 SF3B1 WT (0.5nM)	surviving fraction ratio K562 SF3B1 K700E / K562 SF3B1 WT (1nM)	surviving fraction ratio K562 SF3B1 K700E / K562 SF3B1 WT (5nM)	surviving fraction ratio K562 SF3B1 K700E / K562 SF3B1 WT (10nM)	surviving fraction ratio K562 SF3B1 K700E / K562 SF3B1 WT (50nM)	surviving fraction ratio K562 SF3B1 K700E / K562 SF3B1 WT (100nM)	surviving fraction ratio K562 SF3B1 K700E / K562 SF3B1 WT (500nM)	surviving fraction ratio K562 SF3B1 K700E / K562 SF3B1 WT (1000nM)
Cc1nc(Nc2n[nH]c3c2CN(C(=O)N[C@H](CN(C)C)c2ccccc2)C3(C)C)c2sccc2n1	0.912	0.858	1.09	1.34	1.76	1.69	1.98	1.69
CNC(=O)c1cc(Oc2ccc(NC(=O)Nc3ccc(Cl)c(C(F)(F)F)c3)cc2)ccn1 [sorafenib]	0.8	0.973	0.87	0.956	0.915	1	0.887	0.973
Cc1nc(Nc2ncc(C(=O)Nc3c(C)cccc3Cl)s2)cc(N2CCN(CCO)CC2)n1 [dasatinib]	1.18	2.2	1.86	1.39	1.23	1.42	1.72	1.65
CC[C@@H]1C(=O)N(C)c2cnc(Nc3ccc(C(=O)NC4CCN(C)CC4)cc3OC)nc2N1C1CCCC1	0.867	0.956	0.455	2.45	2.89	2.99	2.76	2.22
Oc1ccc(/C=C/c2cc(O)cc(O)c2)cc1 [resveratrol]	0.896	0.898	0.856	0.905	1	1.24	0.916	1.28
